Our source for the outcome and AC50 values is PubChem BioAssay (EPA / NIEHS).

Active and inactive are the calls of the source. Rule for the calls, unless noted: active = hit-call score of the fitted dose curve at least 0.9, where 1 is the maximum; inactive = score below 0.9.

The target of one test is Peroxisome proliferator-activated receptor gamma (Homo sapiens) (UniProt P37231). Put plainly: OT_PPARg_PPARgSRC1_1440: Odyssey Thera (OT) 24-hour Protein-Complementation Assay for Peroxisome Proliferator-activated Receptor Gamma/ SRC-1 Co-activator (AID 2283388; active = hit-call score of the fitted dose curve at least 0.9, where 1 is the maximum;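 note: nuclear to cytoplasmic ratio of reconstituted Venus YFP fluorescence in fixed imaged cells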).
Chain of Peroxisome proliferator-activated receptor gamma (Homo sapiens) (P37231 whole entry, looked up): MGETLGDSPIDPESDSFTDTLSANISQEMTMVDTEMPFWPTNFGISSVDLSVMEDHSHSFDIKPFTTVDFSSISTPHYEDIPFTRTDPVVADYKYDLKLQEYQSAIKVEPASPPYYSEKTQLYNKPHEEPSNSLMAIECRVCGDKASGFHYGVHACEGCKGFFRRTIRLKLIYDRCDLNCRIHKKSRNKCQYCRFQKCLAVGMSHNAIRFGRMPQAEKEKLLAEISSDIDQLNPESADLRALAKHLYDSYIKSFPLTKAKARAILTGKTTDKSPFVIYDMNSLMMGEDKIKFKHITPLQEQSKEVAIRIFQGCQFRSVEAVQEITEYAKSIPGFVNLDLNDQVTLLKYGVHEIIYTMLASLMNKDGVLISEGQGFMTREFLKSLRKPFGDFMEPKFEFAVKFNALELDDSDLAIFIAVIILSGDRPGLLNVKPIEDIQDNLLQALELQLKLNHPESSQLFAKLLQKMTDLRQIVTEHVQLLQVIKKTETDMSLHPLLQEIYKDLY
Settings: not given
The procedure, abridged:
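Protein-fragment complementation between PPARg and coactivator SRC-1 was measured by fluorescence imaging in transiently transfected HEK293T cells after 24 h treatment. Signal was quantified as N/C ratio in the 488 nm channel, with DMSO as negative control.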
`Oc1ccc(C(c2ccc(O)cc2)C(Cl)(Cl)Cl)cc1`: the compound was classed as inactive.

As for `S=C(S)NCCNC(=S)S.[Mn+2].[S-]C([S-])=NCCN=C([S-])[S-].[Zn+2]`, the outcome was inactive. Same read-out and setting: the entry for `COc1c(Cl)ccc(Cl)c1C(=O)O` is “inactive”; for `CCSC(=O)N(CC(C)C)CC(C)C` it is “inactive”.

Read-out in the next test: not listed separately
Nature of the test: CEETOX_H295R_11DCORT: CeeTox H295R High-throughput Steroidogenesis Assay for 11-Deoxycortisol (11DCORT) (AID 2283432).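 For AC50: 11-deoxycortisol secreted into the medium measured by LC-MS/MS.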 Conditions: actives raise or lower the signal. The procedure, abridged:
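Human adrenal H295R cells were prestimulated with 10 uM forskolin for 48 h, then exposed to test chemical (0.1% DMSO final) for 48 h. Medium 11-deoxycortisol was quantified by MTBE extraction and HPLC-MS/MS; bidirectional fitting relative to DMSO.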
Turning to `CN(C)C(=O)Nc1ccc(Cl)c(Cl)c1`, the result was inactive.

As to `CC(=O)S[C@@H]1CC2=CC(=O)CC[C@]2(C)[C@H]2CC[C@@]3(C)[C@@H](CC[C@@]34CCC(=O)O4)[C@H]12`, the AC50 is 1760 nM (active).

As for `C=CCOC(Cn1ccnc1)c1ccc(Cl)cc1Cl` (centres undefined), the AC50 is 775 nM (active).

With `CC(C)(C)[C@@H](O)[C@@H](Cc1ccc(Cl)cc1)n1cncn1`, the call was inactive. For the compound `Oc1ccc(C(c2ccc(O)cc2)C(Cl)(Cl)Cl)cc1`, the AC50 was 2850 nM (active).

`CSC(=O)c1cccc2nnsc12`: the call was inactive.

With `S=C([S-])NCCNC(=S)[S-].[Mn+2]`, the result was inactive. Same read-out and setting: the entry for `S=C(S)NCCNC(=S)S.[Mn+2].[S-]C([S-])=NCCN=C([S-])[S-].[Zn+2]` is “inactive”. Same read-out and setting: the entry for `CCCN(CCC)C(=O)SCC` is “inactive”; for `CCCCC(CC)CN1C(=O)C2C3C=CC(C3)C2C1=O` (centres undefined) it is “inactive”.

Read-out in another test: not listed separately
Nature of the test: CEETOX_H295R_OHPREG: CeeTox H295R High-throughput Steroidogenesis Assay for OH-Pregnenolone (OHPREG) (AID 2283434). The note with it: actives raise or lower the signal. The procedure, abridged:
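H295R, 10 uM forskolin pre-stim 48 h; test chemical 48 h, 0.1% DMSO final. MTBE extraction, reverse-phase C18 HPLC-ESI+ MS/MS of medium. Gain/loss vs DMSO; viability by MTT in same wells.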
With `CN(C)C(=O)Nc1ccc(Cl)c(Cl)c1`, the compound was classed as inactive. As for `CC(=O)S[C@@H]1CC2=CC(=O)CC[C@]2(C)[C@H]2CC[C@@]3(C)[C@@H](CC[C@@]34CCC(=O)O4)[C@H]12`, the AC50 is 805 nM (active).

For the compound `C=CCOC(Cn1ccnc1)c1ccc(Cl)cc1Cl` (centres undefined), the result was inactive.

Take `CC(C)(C)[C@@H](O)[C@@H](Cc1ccc(Cl)cc1)n1cncn1`: the call was inactive. Take `CCCCOCCOCCOCc1cc2c(cc1CCC)OCO2`: the AC50 is 5000 nM (active). For the compound `Oc1ccc(C(c2ccc(O)cc2)C(Cl)(Cl)Cl)cc1`, the AC50 is 299 nM (active). In the case of `c1ccc(Nc2ccccc2)cc1`, the compound was called inactive. With `CSC(=O)c1cccc2nnsc12`, the AC50 was 55600 nM (active).

On to `CC(C)(c1ccc(O)cc1)c1ccc(O)cc1`, for which the result was inactive. Still for that read-out and setting: the entry for `S=C([S-])NCCNC(=S)[S-].[Mn+2]` is “inactive”. In the case of `CC(=O)[C@H]1CC[C@H]2[C@@H]3CCC4=CC(=O)CC[C@]4(C)[C@H]3CC[C@]12C`, the AC50 was 7970 nM (active). On to `CCNc1nc(N)nc(Cl)n1`, for which the result was inactive. With `S=C(S)NCCNC(=S)S.[Mn+2].[S-]C([S-])=NCCN=C([S-])[S-].[Zn+2]`, the call was inactive. Same read-out and setting: the entry for `CCCN(CCC)C(=O)SCC` is “inactive”; for `CCCCC(CC)CN1C(=O)C2C3C=CC(C3)C2C1=O` (centres undefined) it is “inactive”.

As usually defined, the AC50 is the midpoint of the concentration-response curve, whichever way the signal moves.
